Reference: PubChem BioAssay AID504375 (National Center for Advancing Translational Sciences (NCATS), 2011)
Hit rate of the full screen: of about 1,600 compounds, about 25 (2%) were called active. Inconclusive results (about 7%) are left out. The call rests on the fitted dose curve; in most records, active means well fitted inhibition curve with a large enough effect; inconclusive means small, poorly fitted or top-dose-only effect, or effect the other way; inactive means no such curve, though single readings can be large or run the other way. Only a selection was taken, and actives are over-represented in it overall.

molecular target: Runt-related transcription factor 1 (Homo sapiens) + Core-binding factor subunit beta (Homo sapiens) (UniProt Q01196+Q13951); experiment: qHTS Assay for Compounds Blocking the Interaction Between CBF-beta and RUNX1 for the Treatment of Acute Myeloid Leukemia: Hit Validation with Orthogonal Assay; settings: CBFbeta-RUNX1 binding orthogonal assay, biochemical; series mostly up to 41 µM; activity change, negative = inhibition: at the top concentration
Sequence (Q01196 whole entry, looked up): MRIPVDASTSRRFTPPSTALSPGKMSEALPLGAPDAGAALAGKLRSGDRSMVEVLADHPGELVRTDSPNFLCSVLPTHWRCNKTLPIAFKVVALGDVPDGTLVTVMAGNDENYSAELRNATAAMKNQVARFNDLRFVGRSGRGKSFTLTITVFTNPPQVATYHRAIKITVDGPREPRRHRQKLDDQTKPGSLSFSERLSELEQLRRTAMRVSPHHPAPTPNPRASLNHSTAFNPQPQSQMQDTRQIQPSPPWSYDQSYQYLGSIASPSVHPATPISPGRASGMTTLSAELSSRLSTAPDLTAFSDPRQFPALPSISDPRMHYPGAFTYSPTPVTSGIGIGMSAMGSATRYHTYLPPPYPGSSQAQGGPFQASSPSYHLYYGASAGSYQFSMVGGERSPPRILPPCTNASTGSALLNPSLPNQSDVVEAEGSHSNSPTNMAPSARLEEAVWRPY
Sequence (Q13951 whole entry, looked up): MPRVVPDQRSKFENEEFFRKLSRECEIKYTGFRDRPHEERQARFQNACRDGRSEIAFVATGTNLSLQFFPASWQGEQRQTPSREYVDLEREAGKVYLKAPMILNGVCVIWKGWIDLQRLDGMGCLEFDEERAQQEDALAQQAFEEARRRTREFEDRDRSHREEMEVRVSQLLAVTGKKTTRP
From the text: NIH Chemical Genomics Center [NCGC]
NIH Molecular Libraries Probe Production centers Network [MLPCN]
Assay Submitter (PI): Paul Liu
Core Binding Factor (CBF) abnormalities are associated with 20-25% of all acute myeloid leukemias (AML), of which 5-10% are further sub classified as acute myelomonocytic leukemia with eosinophilia, also known as M4Eo in the FAB classification scheme. This subtype of leukemia is usually associated with chromosome 16 inversion (p13:q22). Chromosome 16 inversion results in formation of the fusion oncogene CBFB-MYH11, which encodes the fusion protein CBF-beta-SMMHC.
It has been hypothesized that the interference of CBF-beta and RUNX1 binding could have therapeutic implications for patients with CBF mediated leukemias. We developed a CBF-beta and RUNX1 binding assay in AlphaScreenTM format and optimized it for high throughput screening to search for inhibitors. The goal of this project is to screen MLPCN's compound collection (MLSMR) for identifying the inhibitors of the interaction between CBF-beta and RUNX1 proteins as research probes. If these probes work well in the animal models, the ultimate goal of this project is to development a new drug treatment for this disease.
This assay can not be used to assess how apparent inhibitors interfere with protein binding, and whether inhibitors specifically bind to either protein. Disruption of this protein-protein interaction, through any mechanism, is the intended target activity.
The present data set was run to confirm the activity of hits from the primary screen using an orthogonal assay technology for measuring protein-protein interaction disruption.
A TR-FRET (time resolved fluorescence resonance energy transfer) assay was performed using the same assay buffer, protein concentrations and incubation times as described previously in the AlphaScreen assay, except that terbium (Tb+) labeled anti-his-antibody and XL665 linked streptavidin were used to capture the binding signal. The Tb+ labeled anti-his-antibody captures His(6)-CBF and XL665 linked streptavidin binds to biotin-RUNX1. The binding of RUNX1 to CBFbrings Tb+ and XL665 to proximity resulting in a TR-FRET signal. Briefly, in a white 384-well plate, 10 µl/well of mixture of biotin-RUNX1 and His(6)-CBFwere incubated with 10 µl/well buffer (positive control) or 10 µl/well compounds (negative control) for 20 min followed by an addition of 10 µl/well of Tb+ labeled anti-his(6)-antibody and XL665 linked streptavidin. After 90 min of incubation in the dark, the assay plate was measured in the Envision plate reader using TR-FRET detection mode. For the 1536-well plate format, 3 µl/well mixture of biotin-RUNX1 and His(6)-CBF (30 nM per protein) was incubated with 23 nl/well compound (dissolved in 100% DMSO) or the equivalent DMSO concentration (positive control) for 30 min followed by the addition of 1 µl/well of 0.44 ng Tb+ labeled anti-his(6)-antibody and 5 nM streptavodin-XL665. After 90 min of incubation, the assay plate was measured in the Envision plate reader.
The TR-FRET assay for detecting interaction between HIV-I Tat and […] was similarly performed with the recombinant full-length HIV-I Tat CLADE B and HIV-I Tat Biotin conjugated proteins supplied by Diatheva (Fano, Italy). Briefly, the His-CBF and Biotin-RUNX1 complex at a working concentration of 83.3 nM per protein were pre-incubated in assay buffer for 10 minutes on ice. Then HIV-I Tat or unlabeled CBF were added to reach final concentrations (Supplementary Figure 4b) and incubated for 5 minutes. Finally anti-His antibody and streptavidin-XL665 at a final concentration of 2.2 ng and 5 nM, respectively, were added to the plate, which was incubated for 1 hr prior to reading on the PerkinElmer Envision plate reader.
Keywords: MLSMR, MLPCN, NIH Roadmap, qHTS, NCGC, Core binding factor, CBF, CBF-beta, Acute myeloid leukemia
On the % scale 0 is the no-effect control and ±100 the full control effect; potency means the concentration at half of the fitted maximal effect.

Question: With CN(C)c1nc(-c2ccccn2)nnc1-c1ccccc1 as the compound, how does the Potency read?
Answer: 22.4 µM (active)

Question: CCCNC(=S)Nc1ccccc1 was tested. Which “activity change, negative = inhibition” value did it give?
Answer: 1.82% (inactive)

Question: How did the “activity change, negative = inhibition” value turn out when CCc1nc2ccccc2nc1N1CCN(S(=O)(=O)c2ccc(Cl)cc2)CC1 was run?
Answer: 0.844% (inactive)

Question: Which “activity change, negative = inhibition” value does the source give for CSCC[C@H](NC(=O)OC(C)(C)C)C(=O)N/N=C/c1cccc2nccnc12 here?
Answer: 33.1% (inactive)

Question: Which “activity change, negative = inhibition” value does the source give for Cc1cccc(NC(=S)N(CCN(C)C)C(C)c2ccccn2)c1 (centres undefined) here?
Answer: 3.34% [at 22.1 µM] (inactive)

Question: With Cc1nn2c(NCCN(C)C)c3c(nc2c1-c1ccccc1)CCCC3 as the compound, how does the “activity change, negative = inhibition” value read?
Answer: -6.26% (inactive)

Question: For Oc1cccc(O)c1O, which Potency is on record?
Answer: 0.888 µM (active)

Question: Which Potency does the source give for Cc1ccc2c(c1C)NC(C(=O)O)C1CC=CC21 (centres undefined) here?
Answer: 7.08 µM (active)

Question: With CCOC(=O)C1=C(C)N(CC(C)C)C(=O)/C1=C\c1cccs1 as the compound, how does the “activity change, negative = inhibition” value read?
Answer: 14.3% (inactive)

Question: Cc1c(-c2ccccc2)[n+](=O)c(-c2ccc(Br)cc2)c(C)n1[O-] was tested. Which “activity change, negative = inhibition” value did it give?
Answer: 26.5% (inactive)

Question: How did the “activity change, negative = inhibition” value turn out when CC1CC(C)(C)NC(=S)O1 (centres undefined) was run?
Answer: -6.64% (inactive)

Question: CN(C)C(=S)Nc1ccc(Cl)cc1 was tested. Which “activity change, negative = inhibition” value did it give?
Answer: -10.5% (inactive)

Question: For Cc1nn(C)c(Sc2ccccn2)c1[N+](=O)[O-], which “activity change, negative = inhibition” value is on record?
Answer: 17.8% (inactive)

Question: COc1ccc(C2Sc3ccccc3N(CCN(C)C)C(=O)C2OC(C)=O)cc1 (centres undefined) was tested. Which “activity change, negative = inhibition” value did it give?
Answer: -5.56% (inactive)

Question: With O=C(O)C1Nc2c(O)cccc2C2C=CCC12 (centres undefined) as the compound, how does the Potency read?
Answer: 3.55 µM (active)

Question: How did the “activity change, negative = inhibition” value turn out when COc1cccc(/C=N/NC(=O)c2cnccn2)c1OC was run?
Answer: 12.2% (inactive)

Question: How did the “activity change, negative = inhibition” value turn out when COC(=O)/C(=C\Nc1ccc(Oc2ccc(F)cc2F)nc1)NC(=O)c1ccccc1 was run?
Answer: 8.42% (inactive)

Question: For Cc1cc(NC(=O)CN2CCOCC2)n(-c2ccccc2)n1, which “activity change, negative = inhibition” value is on record?
Answer: 4.36% (inactive)

Question: Cc1cccc(C)c1NC(=S)N1CCOCC1 was tested. Which “activity change, negative = inhibition” value did it give?
Answer: 3.77% (inactive)

Question: With O=C(NC(=S)Nc1ccccc1N1CCCC1)c1ccco1 as the compound, how does the “activity change, negative = inhibition” value read?
Answer: 3.85% (inactive)

Question: Which “activity change, negative = inhibition” value does the source give for CCC(C)c1ccc(OCc2ccc(C(=O)OC)o2)cc1 (centres undefined) here?
Answer: 5.36% (inactive)

Question: How did the “activity change, negative = inhibition” value turn out when c1ccc(C2=Nn3c(Cn4nnc5ccccc54)nnc3SC2)cc1 was run?
Answer: -10.8% (inactive)

Question: With C=CCNC(=S)NCC as the compound, how does the “activity change, negative = inhibition” value read?
Answer: -15.6% (inactive)

Question: With Clc1ccc(C2=Nn3c(Cn4nnc5ccccc54)nnc3SC2)cc1 as the compound, how does the “activity change, negative = inhibition” value read?
Answer: 2.69% (inactive)

Question: How did the Potency turn out when NC(Cc1ccc(O)c(O)c1)C(=O)O (centres undefined) was run?
Answer: 0.891 µM (active)

Question: With O=C(N/N=C/C(Br)=C/c1ccccc1)C(O)c1ccccc1 (centres undefined) as the compound, how does the “activity change, negative = inhibition” value read?
Answer: 8.96% (inactive)

Question: For COc1cc(/C=N/n2nnnc2N)cc(OC)c1OC, which “activity change, negative = inhibition” value is on record?
Answer: 6.57% (inactive)

Question: With CC(=O)Oc1ccc(C(=O)Nc2cccc(-c3nnc(-c4ccco4)o3)c2)cc1 as the compound, how does the “activity change, negative = inhibition” value read?
Answer: -5.88% (inactive)

Question: For O=C1CC(N2CCN(S(=O)(=O)c3ccccc3)CC2)C(=O)N1c1ccccc1 (centres undefined), which “activity change, negative = inhibition” value is on record?
Answer: 3.16% (inactive)

Question: For c1ccc(-c2ccc(C3=Nn4c(nnc4-c4cccs4)SC3)cc2)cc1, which “activity change, negative = inhibition” value is on record?
Answer: 2.54% (inactive)

Question: For C/C(=N\Nc1cccc(Cl)c1)C1(C)N(O)C(C)(C)C(c2ccco2)=[N+]1[O-] (centres undefined), which “activity change, negative = inhibition” value is on record?
Answer: 18.1% (inactive)

Question: How did the “activity change, negative = inhibition” value turn out when COc1cccc(N/C(=N/C(=S)Nc2ccc(C)cc2C)Nc2nc(C)cc(C)n2)c1 was run?
Answer: -7.98% (inactive)

Question: For Nc1c(Cl)ncnc1NCC(O)CO (centres undefined), which “activity change, negative = inhibition” value is on record?
Answer: -0.893% (inactive)

Question: With Cc1nc(SCc2cccc(F)c2)c2oc3ccccc3c2n1 as the compound, how does the “activity change, negative = inhibition” value read?
Answer: -3.14% (inactive)

Question: With O=C(CCl)NC1(C(F)(F)F)C(=O)Nc2c1c(=O)[nH]c(=O)n2-c1ccccc1 (centres undefined) as the compound, how does the “activity change, negative = inhibition” value read?
Answer: -7.72% (inactive)

Question: For O=C(Nc1ccc(Cl)cc1)N1CCCC(Cn2cccc2)C1 (centres undefined), which “activity change, negative = inhibition” value is on record?
Answer: -9.6% (inactive)

Question: For Cc1c2c(c(O)c3c(O)cccc13)C(=O)O[C@H]2C1C(N(C)C)C(O)=C(C(N)=O)C(=O)[C@H]1O (some centres undefined), which Potency is on record?
Answer: 2.24 µM (active)

Question: How did the “activity change, negative = inhibition” value turn out when OCCNc1nc2ccccc2nc1NCCO was run?
Answer: 0.991% (inactive)

Question: How did the “activity change, negative = inhibition” value turn out when CCCCCc1ccc(S(=O)(=O)Nc2cc(C)ccn2)cc1 was run?
Answer: -8.73% (inactive)

Question: With O=C(O)C1CC(c2ccccc2)=Nc2ccccc2S1 (centres undefined) as the compound, how does the “activity change, negative = inhibition” value read?
Answer: -10.5% (inactive)

Question: With CC(C)Cn1nc(NC(=O)c2cccs2)c2cc3ccccc3nc21 as the compound, how does the “activity change, negative = inhibition” value read?
Answer: 20.5% (inactive)

Question: CCc1sc(N)nc1-c1ccccc1 was tested. Which “activity change, negative = inhibition” value did it give?
Answer: 9.08% [at 22.1 µM] (inactive)

Question: c1ccc(N2CCOCCOCCOCCOCC2)cc1 was tested. Which “activity change, negative = inhibition” value did it give?
Answer: -0.0612% (inactive)

Question: Which “activity change, negative = inhibition” value does the source give for CCn1cc(C(c2ccccc2)C(C(C)=O)[N+](=O)[O-])c2ccccc21 (centres undefined) here?
Answer: 13.1% (inactive)

Question: C/C(Cc1ccccc1)=N\NC(=O)CNC(=O)c1ccc(Cl)cc1Cl was tested. Which “activity change, negative = inhibition” value did it give?
Answer: -5.63% (inactive)

Question: How did the “activity change, negative = inhibition” value turn out when Cc1nc(C)c(-c2ccn(C(=O)NC(C)C)n2)s1 was run?
Answer: -3.96% (inactive)

Question: For CC(=O)Oc1cc2c3c(c1)/C(=C1/SC(=S)NC1=O)C(=O)N3C(C)(C)C=C2C, which “activity change, negative = inhibition” value is on record?
Answer: 14.8% (inactive)

Question: How did the “activity change, negative = inhibition” value turn out when Fc1ccc(C(CCNCc2cccs2)c2ccco2)cc1 (centres undefined) was run?
Answer: 10.9% (inactive)

Question: For CCOc1ccc(/C(C)=N/NC(=O)Cn2nc([N+](=O)[O-])cc2C)cc1, which “activity change, negative = inhibition” value is on record?
Answer: 2.61% (inactive)

Question: For CC(C)Nc1cc(C(C)(C)C)nc2c(-c3ccccc3)cnn12, which “activity change, negative = inhibition” value is on record?
Answer: 4.12% (inactive)

Question: Which “activity change, negative = inhibition” value does the source give for O=C(Nc1ccc(Cl)cc1)NC1CCCCNC1=O (centres undefined) here?
Answer: 2.89% (inactive)

Question: With CC(C)(C)NC(=O)c1cccc2c1C(=O)c1ccccc1-2 as the compound, how does the “activity change, negative = inhibition” value read?
Answer: 19.1% (inactive)

Question: COc1cccc2c1NC(C(=O)O)C1CC=CC21 (centres undefined) was tested. Which Potency did it give?
Answer: 7.94 µM (active)

Question: How did the “activity change, negative = inhibition” value turn out when COc1cc(/C=N\NC(=O)CNC(=O)C(c2ccccc2)c2ccccc2)ccc1O was run?
Answer: 11.9% (inactive)

Question: NS(=O)(=O)c1ccc(Sc2ccccn2)c([N+](=O)[O-])c1 was tested. Which “activity change, negative = inhibition” value did it give?
Answer: 54.9% (inactive)

Question: c1ccc(-c2nnc(-c3ccccn3)nc2NC2CCCCC2)cc1 was tested. Which “activity change, negative = inhibition” value did it give?
Answer: -3.48% [at 82.4 µM] (inactive)

Question: With COC(=O)c1scc(C)c1NC(=O)/C=C/C(=O)O as the compound, how does the “activity change, negative = inhibition” value read?
Answer: -12.4% (inactive)

Question: Which “activity change, negative = inhibition” value does the source give for Cn1ncc(Br)c1N1C(=O)CCC1=O here?
Answer: 1.93% (inactive)

Question: How did the “activity change, negative = inhibition” value turn out when Cc1nn(C)c(=O)c(N)c1-c1cc(-c2ccc(Cl)c(Cl)c2)n[nH]1 was run?
Answer: 9.21% (inactive)
